Out of some 1,300 compounds screened, about 930 (72%) were called active.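 How the source made its calls: active means fitted curve reaches 40% activation signal increase at or below the top valid tested concentration in every replicate test; inconclusive means replicate tests disagree in their calls; inactive means all replicate tests inactive, including effects opposite the expected signal rise.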 The set was probably picked from earlier hits. Not all results are given here. Potency and affinity values are given separately.
assay: miR-122 inhibitors in Huh7 reporter cells, dose response, cell-based, Huh7 psiCHECK-miR122, Renilla luciferase, cherry-pick (AID 652053); details: 48 h; series mostly up to 35 µM; activation (miR-122 inhibition): at the top concentration

Activation (miR-122 inhibition), inactive:
COc1ccc(NC(=O)N(C)C[C@@H]2Oc3ccc(NC(=O)Nc4ccc(C(F)(F)F)cc4)cc3CC(=O)N([C@H](C)CO)C[C@H]2C)cc1 4.93%
Cc1ccc(S(=O)(=O)N(C)C[C@@H]2Oc3ccc(NC(=O)Nc4ccc(C(F)(F)F)cc4)cc3CC(=O)N([C@@H](C)CO)C[C@@H]2C)cc1 -7.06%
COc1ccc(NC(=O)N(C)C[C@H]2Oc3ccc(NC(=O)Nc4ccc(C(F)(F)F)cc4)cc3CC(=O)N([C@@H](C)CO)C[C@@H]2C)cc1 2.76% [at 30 µM]
Cc1ccc(S(=O)(=O)N(C)C[C@@H]2Oc3ccc(NC(=O)Nc4ccc(C(F)(F)F)cc4)cc3CC(=O)N([C@H](C)CO)C[C@@H]2C)cc1 12.7%
CSC(=S)NCc1cccnc1 33.8%
Cc1ccc(NC(=O)N(C2=NCC(C)S2)c2ccccc2)cc1 (centres undefined) 7.27%
Cc1ccc(SC(C)C(=O)NCCC2=CCCCC2)cc1 (centres undefined) 0.132%
Cn1c(=O)c2cc(S(=O)(=O)NCCC(=O)NCCC3=CCCCC3)ccc2n(C)c1=O -7.18%
Cc1ccc(-c2nnc(SCc3ccc(C#N)cc3)n2Cc2ccco2)cc1 25.7%
COc1ccc(OC)c(-n2cc3c(=O)n(C)c(=O)n(C)c3c2)c1 22.8%
CC(C)c1cc(C(=O)N/N=C/C(Br)=C/c2ccccc2)n[nH]1 38%
O=C(Nc1nc2c(s1)CCc1ccccc1-2)c1ccco1 33%
CCc1nc2ccc(C(=O)N3CCN(C(=O)c4ccco4)CC3)cn2c1N(C)C(=O)COc1ccccc1 -12.7%
Cc1ccc(NC(=O)COc2ccc(Br)cc2CO)cc1 -3.88%
CC(=O)N1[C@H](CNC(=O)CN(C)C)[C@H](c2ccc(C3=CCCCC3)cc2)[C@@H]1CO 0%
CC(=O)N(C)C[C@@H]1[C@@H](c2ccc(-c3cccnc3)cc2)[C@H](CO)N1C(=O)C1CC1 -1.89%
CC(=O)N(C)C[C@H]1[C@H](c2ccc(-c3cccnc3)cc2)[C@@H](CO)N1C(=O)C1CC1 4.37%
CN1[C@H](CO)[C@@H]2c3ccccc3N(C(=O)c3ccc(F)cc3)C[C@@H]21 15.8% [at 30 µM]
O=C(Nc1ccccc1F)N1C[C@@H]2[C@H](c3ccccc31)[C@H](CO)N2C(=O)c1ccc(F)cc1 24.2% [at 30 µM]
CC(=O)N1C[C@H]2[C@@H](c3ccccc31)[C@@H](CO)N2C(=O)c1ccc(F)cc1 -1.27%
O=C(c1ccc(F)cc1)N1C[C@H]2[C@@H](c3ccccc31)[C@H](CO)N2C(=O)c1ccc(F)cc1 12.4%
CC(=O)N1[C@H](CO)[C@@H]2c3ccccc3N(C(=O)c3ccc(F)cc3)C[C@@H]21 16.7%
O=C(Nc1ccccc1F)N1C[C@@H]2[C@H](c3ccccc31)[C@@H](CO)N2C(=O)c1ccc(F)cc1 17%
O=C(Nc1ccccc1F)N1C[C@H]2[C@@H](c3ccccc31)[C@H](CO)N2C(=O)c1ccc(F)cc1 15.8%
